Molecules are shown by their SMILES. Screen size: about 39,000 compounds; about 3,300 (8.5%) were called active. The sample as a whole holds a higher share of actives than the screen did.

For this experiment, the system named is HepG2. Put plainly: cytotoxicity call (relative viability < 0.9). The conditions noted are these: 10 µM.
Take `COCC(=O)N(C)C[C@@H]1Oc2cc(C#Cc3ccccc3)ccc2S(=O)(=O)N([C@@H](C)CO)C[C@H]1C`: the cytotoxicity call was “inactive”.
Regarding `C[C@H](CO)N1C[C@H](C)[C@@H](CN(C)S(=O)(=O)c2cn(C)cn2)Oc2c(NC(=O)Nc3ccc(F)cc3)cccc2C1=O`, the cytotoxicity call is “inactive”.
Under `COc1ccc(S(=O)(=O)N(C)C[C@@H]2Oc3c(NS(=O)(=O)c4ccccc4)cccc3C(=O)N([C@H](C)CO)C[C@@H]2C)cc1` stands “inactive”; under `C[C@@H]1CN([C@@H](C)CO)C(=O)Cc2cc(NC(=O)Nc3ccc(C(F)(F)F)cc3)ccc2O[C@@H]1CN(C)S(=O)(=O)c1ccc(Cl)cc1`, “active”.
Under `COc1cccc(CNC(=O)c2cc3c(c(-c4cccc(-c5ccncc5)c4)n2)[C@@H](CCO)N([S@@](=O)C(C)(C)C)C3)c1` stands “inactive”; under `C[C@@H]1CN([C@H](C)CO)S(=O)(=O)c2ccc(C#Cc3cccc(F)c3)cc2O[C@H]1CN(C)S(=O)(=O)c1ccccc1F`, “inactive”; under `CC(C)NC(=O)Nc1ccc2c(c1)C(=O)N([C@@H](C)CO)C[C@@H](C)[C@H](CN(C)Cc1ccc(C(F)(F)F)cc1)OCCCC[C@@H](C)O2`, “inactive”.
For `CC1(C)C(=O)C=CC2(C)C1C=CC1(C)C2CCC2(C)C(c3ccoc3)OC(=O)C3OC312` (configuration not stated), the cytotoxicity call was “active”.
For the compound `COc1cccc(OC)c1O`, the cytotoxicity call is “inactive”.
Consider `C[C@@H]1CN([C@@H](C)CO)C(=O)c2cc(NS(=O)(=O)c3ccccc3)ccc2O[C@@H](C)CCCCO[C@@H]1CN(C)C(=O)Nc1ccc(C(F)(F)F)cc1`, for which the cytotoxicity call is “inactive”.
Under `CC(C)NC(=O)Nc1ccc2c(c1)C(=O)N([C@H](C)CO)C[C@H](C)[C@H](CN(C)Cc1ccc(C(F)(F)F)cc1)OCCCC[C@@H](C)O2` stands “inactive”; under `COc1ccc(S(=O)(=O)N(C)C[C@H]2Oc3ccc(NS(=O)(=O)c4ccc(C)cc4)cc3CC(=O)N([C@H](C)CO)C[C@@H]2C)cc1`, “inactive”.
As for `C[C@H]1CN([C@@H](C)CO)C(=O)c2cccc(NC(=O)Nc3ccc4c(c3)OCO4)c2O[C@@H]1CN(C)S(=O)(=O)c1cn(C)cn1`, the cytotoxicity call is “inactive”.
With `C[C@H](CO)N1C[C@H](C)[C@H](CN(C)C(=O)CN(C)C)Oc2cc(C#Cc3ccc(F)cc3)ccc2S1(=O)=O` the entry was “inactive”.
Take `C[C@H](CO)N1C[C@H](C)[C@H](CN(C)C(=O)Nc2cccc3ccccc23)OCCCC[C@H](C)Oc2ccc(NS(=O)(=O)c3cccs3)cc2C1=O`: the cytotoxicity call is “inactive”.
With `C[C@H]1CN([C@@H](C)CO)C(=O)Cc2cc(NC(=O)NC3CCCCC3)ccc2O[C@@H]1CN(C)Cc1ccc(Cl)c(Cl)c1` the entry was “inactive”; with `CN(C)CCCN1C(=O)[C@@]2(Cc3ccccc31)c1ccccc1C(=O)N(C1CCCCC1)[C@H]2c1ccc(CO)cc1`, “inactive”; with `O=C(CCCCC(=O)N/N=C/[C@H](O)[C@@H](O)[C@H](O)[C@H](O)CO[C@H]1O[C@H](CO)[C@H](O)[C@H](O)[C@H]1O)NO`, “inactive”.
Under `C[C@H]1CN([C@@H](C)CO)C(=O)Cc2cc(NC(=O)Cc3cn(C)c4ccccc34)ccc2O[C@@H]1CN(C)Cc1ccc(Oc2ccccc2)cc1` stands “inactive”; under `C[C@H]1CN([C@@H](C)CO)C(=O)Cc2cc(NC(=O)Nc3ccc(C(F)(F)F)cc3)ccc2O[C@@H]1CN(C)Cc1ccc(C(=O)Nc2ccccc2N)cc1`, “inactive”.
With `C[C@@H]1CN([C@@H](C)CO)C(=O)c2cc(NC(=O)CCC(F)(F)F)ccc2O[C@@H]1CN(C)Cc1ccc(Oc2ccccc2)cc1` the entry was “active”.
As for `C[C@@H]1CN([C@@H](C)CO)C(=O)c2cc(NC(=O)Nc3ccc(C(F)(F)F)cc3)ccc2O[C@H]1CN(C)S(=O)(=O)c1ccc(F)cc1`, the cytotoxicity call was “inactive”.
With `O=C1COC[C@@H](c2ccccc2)N1` the entry was “inactive”.
With `C[C@H](CO)N1C[C@H](C)[C@@H](CN(C)C(=O)C2CCCCC2)Oc2cc(C#Cc3ccncc3)ccc2S1(=O)=O` the entry was “active”; with `C[C@@H]1CN([C@@H](C)CO)C(=O)Cc2cc(NC(=O)Nc3ccccc3)ccc2O[C@H]1CN(C)Cc1ccc(Cl)c(Cl)c1`, “inactive”; with `C=CCNc1ncnc2c1cnn2C`, “inactive”.
Under `COc1cccc(OC[C@@H](O)CN(CCO)CCO)c1` stands “inactive”; under `COC(=O)C1=CO[C@@H](O[C@@H]2O[C@H](CO)[C@@H](O)[C@H](O)[C@H]2O)[C@@H]2[C@@H](C)[C@@H](O)C[C@H]12`, “inactive”; under `C[C@@H]1CN([C@H](C)CO)C(=O)c2cccc(NS(=O)(=O)c3cccs3)c2O[C@H]1CN(C)Cc1ccc(-c2ccccc2)cc1`, “inactive”.
For `O=C(C[C@@H]1CC[C@@H]2[C@H](COC[C@H](O)CN2Cc2cccc(C(F)(F)F)c2)O1)NCCc1ccncc1`, the cytotoxicity call is “inactive”.
Take `COc1ccc(C(N)=S)cn1`: the cytotoxicity call was “inactive”.
Turning to `Clc1ccc2nncn2n1`, the cytotoxicity call was “inactive”.
With `C=CCOC(=O)O[C@H]1[C@@H](OC)O[C@H](COC(=O)NCCCCCC(=O)NO)[C@H]2OC(=O)[C@@H](Cc3cccc(Br)c3)C/C=C/C[C@H](Cc3ccccc3)C(=O)O[C@H]12` the entry was “inactive”; with `Cc1ccc(S(=O)(=O)N(C)C[C@H]2Oc3ccc(NS(=O)(=O)c4cn(C)cn4)cc3C(=O)N([C@H](C)CO)C[C@H]2C)cc1`, “inactive”.
For the compound `C[C@H](CO)N1C[C@H](C)[C@H](CN(C)S(C)(=O)=O)Oc2cc(C#Cc3ccc(F)cc3)ccc2S1(=O)=O`, the cytotoxicity call was “active”.
On to `NC(=O)c1cc2ccccc2nc1C(N)=O`, for which the cytotoxicity call is “inactive”.
Consider `C[C@@H]1CCCCO[C@@H](CN(C)S(=O)(=O)c2cccs2)[C@H](C)CN([C@@H](C)CO)C(=O)c2cc(NS(=O)(=O)c3ccc(Cl)cc3)ccc2O1`, for which the cytotoxicity call was “inactive”.
Under `C[C@H]1CN([C@@H](C)CO)C(=O)Cc2cc(NC(=O)Nc3ccc4c(c3)OCO4)ccc2O[C@H]1CN(C)C(=O)Nc1ccc(C(F)(F)F)cc1` stands “active”.
Under `CC(=O)O[C@@H]1[C@@H](O)C[C@@]2(C)[C@@H](CC[C@@H](C)[C@@]23Cc2c(O)cc4c(c2O3)CN([C@@H](CCC(=O)O)C(=O)O)C4=O)C1(C)C` stands “inactive”; under `CO[C@@H]1CN(C)C(=O)c2cc(NC(=O)NC3CCCCC3)ccc2OC[C@@H](C)N(CCc2ccccc2)C[C@@H]1C`, “inactive”; under `C[C@@H]1CN([C@H](C)CO)C(=O)Cc2cc(NC(=O)Nc3cccc4ccccc34)ccc2O[C@@H]1CN(C)Cc1ccccc1`, “active”.
With `COc1ccc(NC(=O)Nc2ccc3c(c2)[C@@H]2C[C@@H](CC(=O)NCC(F)(F)F)O[C@@H](CO)[C@@H]2O3)cc1` the entry was “inactive”; with `COc1ccc(S(=O)(=O)N(C)C[C@@H]2Oc3cc(C#CC4CCCC4)ccc3S(=O)(=O)N([C@H](C)CO)C[C@H]2C)cc1`, “inactive”.
For `C[C@H]1CCCCO[C@H](CN(C)Cc2ccc(C(F)(F)F)cc2)[C@@H](C)CN([C@@H](C)CO)C(=O)c2cc(NC(=O)NC3CCCCC3)ccc2O1`, the cytotoxicity call is “active”.
For `C[C@@H]1CCCCO[C@@H](CN(C)Cc2ccc(C(=O)O)cc2)[C@H](C)CN([C@H](C)CO)C(=O)c2cc(NC(=O)Nc3ccc(C(F)(F)F)cc3)ccc2O1`, the cytotoxicity call was “inactive”.
`C[C@@H](O)C#Cc1ccc2c(c1)O[C@H](CN(C)C(=O)c1ccncc1)[C@@H](C)CN([C@@H](C)CO)S2(=O)=O`: the cytotoxicity call is “inactive”.
As for `C[C@H](CO)N1C[C@H](C)[C@@H](CN(C)Cc2ccc(Oc3ccccc3)cc2)Oc2ccc(NC(=O)Nc3ccc4c(c3)OCO4)cc2C1=O`, the cytotoxicity call is “inactive”.
Regarding `C[C@H](CO)N1C[C@H](C)[C@@H](CN(C)CC2CCCCC2)Oc2ccc(NC(=O)Nc3ccc(F)cc3)cc2C1=O`, the cytotoxicity call was “inactive”.
With `C[C@@H]1CN([C@H](C)CO)C(=O)Cc2cc(NC(=O)CCCCCC(=O)Nc3ccccc3N)ccc2O[C@H]1CN(C)Cc1ccc(Cl)c(Cl)c1` the entry was “inactive”.
With `COc1ccc(NC(=O)Nc2ccc3c(c2)CC(=O)N([C@@H](C)CO)C[C@H](C)[C@H](CN(C)C(=O)Nc2ccc(C(F)(F)F)cc2)O3)cc1` the entry was “active”.
Turning to `C[C@@H]1CN([C@H](C)CO)C(=O)Cc2cc(NC(=O)Cc3cn(C)c4ccccc34)ccc2O[C@H]1CN(C)Cc1ccc(-c2ccccc2)cc1`, the cytotoxicity call was “active”.
In the case of `C[C@H](CO)N1C[C@H](C)[C@H](CN(C)C(=O)Nc2cccc3ccccc23)Oc2ncc(-c3cc4ccccc4o3)cc2C1=O`, the cytotoxicity call was “inactive”.
Under `CC(C)NC(=O)Nc1ccc2c(c1)C(=O)N([C@@H](C)CO)C[C@H](C)[C@@H](CN(C)Cc1ccc(C(=O)O)cc1)O2` stands “inactive”; under `CS(=O)(=O)N1CCc2c(-c3cnc(N)nc3)nc(N3CCOCC3)nc21`, “active”; under `Cc1nc[nH]c1CN(C)[C@H](C)C(=O)N(C)C`, “inactive”.
`COc1ccc2c3c([nH]c2c1)[C@H](CO)N(C[C@]13CCN(CC1)CC1CCCC1)S(=O)(=O)c1cn(cn1)C`: the cytotoxicity call was “inactive”.
Turning to `CC(C)NC(=O)N(C)C[C@H]1OCCCC[C@H](C)Oc2ccc(NC(=O)C3CCCCC3)cc2C(=O)N([C@H](C)CO)C[C@H]1C`, the cytotoxicity call is “inactive”.
Under `COc1ccc(CNC(=O)c2cc3c(c(-c4cccc(-c5ccc(C#N)cc5)c4)n2)[C@@H](CCO)N([S@](=O)C(C)(C)C)C3)cc1` stands “inactive”.
With `CN1CCN(S(=O)(=O)c2ccc(CN)cc2)CC1` the entry was “inactive”; with `Cc1ccc(-c2ccc3c(c2)O[C@@H](CN(C)C(=O)Nc2ccc(C(F)(F)F)cc2)[C@@H](C)CN([C@H](C)CO)S3(=O)=O)cc1`, “active”; with `C[C@@H]1CN([C@@H](C)CO)C(=O)c2cc(C#Cc3cccc(F)c3)cnc2O[C@@H]1CN(C)Cc1ccccn1`, “inactive”.
With `C[C@@H]1CCCCO[C@H](CN(C)Cc2ccccc2)[C@@H](C)CN([C@@H](C)CO)C(=O)c2cc(NC(=O)c3ccccc3)ccc2O1` the entry was “inactive”; with `O=C(O)c1ccc(CNc2cn[nH]c(=O)n2)cc1`, “inactive”.
Turning to `CCCOC(=S)N[C@H]1OC[C@@H](O)[C@@H](O)[C@@H]1O`, the cytotoxicity call is “inactive”.
With `C[C@H](CO)N1C[C@H](C)[C@@H](CN(C)C(=O)Nc2ccc3c(c2)OCO3)Oc2cc(C#Cc3ccncc3)ccc2S1(=O)=O` the entry was “active”; with `COc1ccc(S(=O)(=O)N(C)C[C@@H]2Oc3ccc(NC(=O)NC(C)C)cc3CC(=O)N([C@H](C)CO)C[C@H]2C)cc1`, “inactive”.
`C[C@H](CO)N1C[C@H](C)[C@H](CN(C)C(=O)CN2CCOCC2)Oc2cc(C#Cc3cccc(F)c3)ccc2S1(=O)=O`: the cytotoxicity call was “inactive”.

For the origin of these results see the antibiotic and cytotoxicity screens of Wong et al. (2023).
